Experimental findings from PubChem BioAssay (NCI) are described below.

Holding throughout (experiment): NCI-60 one-dose screen, 48 h (100 = growth as untreated, 0 = no growth, -100 = all killed)
Holding throughout (conditions): 10 µM unless noted

The subject of test [1] is SR leukemia.
Test [2] concerns RPMI-8226 leukemia.
For test [3], the system named is OVCAR-8 ovarian.
Test [4] concerns OVCAR-5 ovarian.
In test [5] the test system is OVCAR-4 ovarian.
Test [6] relates to SK-OV-3 ovarian.
Test [7] relates to IGROV1 ovarian.
Test [8] relates to HS 578T breast.
In test [9] the test system is NCI/ADR-RES ovarian.
Test [10] relates to OVCAR-3 ovarian.

Structures are written as SMILES. Compounds without any hit were thinned out: in the full panel of roughly 83,000, 20% have a hit.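 Method: cells in 96-well plates; compound added at one concentration; 48 h incubation; percent growth measured; values under 10 scored active.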 Values without a mark were called inactive. Active and inactive are the calls of the source.

As to `Cc1nc(C)c(C(=O)O)cc1C(=O)O`, the growth was 100% in test [1]; 106% in [2]; 115% in test [3]; 97.5% in test [4]; 122% in test [5]; 104% in test [6]. The growth in [7] was 124%; in [8], 124%; in [9], 107%.

On to `CC(C)(CC(=O)O)CC(=O)O`, for which the growth in test [1] was 99.3%; in test [2], 104%; in [3], 121%; in test [4], 99.5%; in [5] it was 108%; in test [6], 120%. Moreover, the growth in [7] is 111%; in test [8], 111%; in test [9] it was 99.9%.

As to `C=C(c1ccc(N(C)C)cc1)c1ccc(N(C)C)cc1`, the growth in test [1] was 11.8%; in test [2], 7.06% (active); in test [3], -5.66% (active); in [4] it was 16%; in test [5], 48.9%; in [6], 27.4%. Further, the growth in test [7] was 25.4%; in [10] it was -33% (active); in test [9], -35.5% (active).

`COC(=O)c1ccc([N+](=O)[O-])c(C)c1`: the growth in [1] was 79.8%; in test [2], 81.1%; in test [3] it was 108%; in test [4], 90.7%; in test [5], 101%; in [6] it was 106%. Besides, the growth in test [7] was 93.1%; in test [10], 105%; in test [9], 108%.

Turning to `N#C/C(=C\c1ccc2c(c1)OCO2)c1ccccc1`, the growth in test [1] was 14.2%; in test [2], 74.8%; in [3], 90.1%; in test [4] it was 79.6%; in [5], 99.8%; in test [6] it was 87.3%. Also, the growth in test [7] is 62.8%; in [10] it was 79.4%; in [9], 47.8%.

Consider `ON1CCCC1`, for which the growth in test [1] is 90.3%; in test [2] it was 88.2%; in test [3], 103%; in test [4] it was 103%; in [5] it was 107%; in [6], 102%. For the same molecule, the growth in test [7] was 108%; in test [10], 112%; in test [9], 102%.

With `NC(=S)N/N=C/c1ccc(Cl)cc1`, the growth in test [1] was 97.1%; in test [2] it was 97.8%; in [3] it was 92.9%; in test [4] it was 108%; in test [5], 97.3%; in [6] it was 118%. Further, the growth in test [10] is 116%; in test [8], 112%.

With `CC(=O)/C(C)=N\OC(=O)Nc1ccccc1`, the growth in test [1] is 106%; in test [2], 102%; in test [3], 106%; in [4] it was 93.1%; in test [5] it was 97.7%; in test [6], 90.3%. Besides, the values for the growth in test [10], in test [8] and in test [9] were 104%, 107% and 101%, respectively.

For `Cn1c(=O)c2[nH]c(CCCCC(=O)O)nc2n(C)c1=O`, the growth in [1] was 112%; in [2], 91.2%; in test [3], 101%; in [4], 112%; in test [5], 124%; in test [6], 113%. For the same molecule, the figures for the growth in test [7], in [10] and in [9] were 110%, 113% and 108%, respectively.

For the molecule `CC(=O)c1cc(O)ccc1O`, the growth in [1] was 94.2%; in test [2] it was 119%; in test [3] it was 95.9%; in [4], 99.9%; in test [5], 108%; in test [6], 107%. The growth was 117% in test [7], 110% in [8] and 92.8% in test [9].

For `CSCCC(NC(=O)C(Cl)Cl)C(=O)O` (configuration not stated), the growth is 91.5% in test [1]; 101% in test [2]; 96.7% in test [3]; 94.7% in [4]; 115% in test [5]; 85.6% in test [6]. In addition, the growth in [7] is 105%; in [8], 97.8%; in test [9] it was 106%.

With `Cc1ccc(S(=O)(=O)CCCl)cc1`, the growth in [1] is 90%; in [2], 101%; in test [3] it was 101%; in test [4] it was 101%; in test [5] it was 107%; in test [6] it was 124%. The growth in [7] was 123%; in test [8] it was 102%; in [9], 105%.

As for `CCOC(=O)Nc1nccs1`, the growth in test [1] is 110%; in test [2], 100%; in test [3], 104%; in test [4] it was 110%; in test [5], 109%; in test [6], 99.9%. The growth is 97.2% in test [7], 98.7% in test [8] and 112% in test [9].

Regarding `COc1ccc(C(=O)C(=O)c2ccccc2)cc1`, the growth in test [1] is 95.9%; in test [2], 103%; in [3], 105%; in test [4], 101%; in test [5] it was 100%; in test [6] it was 103%. In addition, the results for the growth in test [7], in test [10] and in test [9] were 102%, 108% and 104%, respectively.

`O=C(NC1CCCCC1)c1ccc(Cl)cc1`: the growth is 103% in test [1]; 105% in test [2]; 105% in test [3]; 99.5% in test [4]; 108% in test [5]; 114% in [6]. For the same molecule, the growth is 103% in test [7] and 106% in [8].

With `CN(C)c1ccc(/C=C/C(=O)c2ccc(NC(N)=O)cc2)cc1`, the growth was 61.2% in [1]; 63.8% in test [2]; 94.1% in test [3]; 99.8% in [4]; 94% in [5]; 105% in test [6]. For the same molecule, the growth in test [7] is 99.7%; in [10], 109%; in [9], 102%.

Consider `O=Cc1ccc(F)cc1`, for which the growth in test [1] is 111%; in test [2] it was 105%; in [3] it was 103%; in test [4] it was 102%; in [5], 106%; in test [6], 109%. In addition, the growth in test [7] is 95.2%; in [10] it was 111%; in [9], 107%.

For `N#CCCN1C(=O)CCC1C(=O)O` (configuration not stated), the growth in [1] was 92.9%; in [2] it was 95.2%; in [3], 98.1%; in test [4], 105%; in [5] it was 114%; in [6], 145%. Further, the growth in [7] was 107%; in test [9], 119%.

In the case of `O=S1(=O)c2ccccc2Oc2ccccc21`, the growth in [1] was 101%; in test [2], 110%; in test [3], 99.6%; in test [4], 96.3%; in test [5], 100%; in test [6] it was 104%. Besides, the values for the growth in test [7], in test [8] and in test [9] were 105%, 106% and 108%, respectively.

With `c1ccc2[nH]c(Cc3nc4ccccc4[nH]3)nc2c1`, the growth in [1] is 100%; in [2], 71.9%; in test [3] it was 112%; in [4], 92%; in test [5], 96.5%; in [6], 126%. For the same molecule, the growth was 92.2% in test [7], 122% in test [10] and 110% in test [9].

With `CCOC(=O)c1ccc(C(C)(C)C)cc1`, the growth is 95.7% in test [1]; 104% in test [2]; 103% in test [3]; 106% in test [4]; 109% in [5]; 104% in test [6]. Further, the growth in test [10] was 107%; in test [8], 114%; in test [9] it was 108%.

Take `NNc1ncnc2nc[nH]c12`: the growth in test [1] is 32.5%; in test [2], 13.4%; in test [3], 16.4%; in test [4] it was 63.7%; in test [5], 44.6%; in test [10] it was 79%. Moreover, the growth in test [8] was 84.8%; in [9] it was 42.7%.

For `CN(C)c1ncnc2c1cnn2C`, the growth in test [1] was 109%; in [2] it was 89%; in [3], 94.7%; in [4], 97.5%; in [5], 102%; in [10] it was 104%. Moreover, the growth in test [8] is 99.1%; in test [9], 99.9%.

With `CC12CCC3c4ccc(O)cc4CCC3C1CCC2=O` (configuration not stated), the growth in test [1] was 67.4%; in test [2], 98.8%; in [3] it was 100%; in test [4] it was 112%; in test [5], 106%; in [6], 117%. Besides, the growth in test [10] was 112%; in test [8], 104%; in [9] it was 111%.

Consider `CSc1cnc2ccccc2n1`, for which the growth in [1] was 95.4%; in test [2], 109%; in test [3] it was 95.5%; in test [4], 101%; in test [5], 115%; in test [6] it was 97.2%. The growth in test [10] was 107%; in test [8], 98.8%; in [9], 103%.

For the molecule `Cc1ccc(O)c(N)c1`, the growth was 113% in [1]; 55.7% in [2]; 104% in test [3]; 115% in [4]; 111% in test [5]; 118% in [10]. Besides, the values for the growth in [8] and in test [9] were 106% and 107%, respectively.

As to `OCc1cccnc1`, the growth is 95.1% in test [1]; 102% in test [2]; 95.2% in test [3]; 99.6% in test [4]; 115% in test [5]; 107% in test [6]. In addition, the growth in test [10] is 114%; in [8], 97.2%; in test [9] it was 115%.

For the molecule `CCOC(=O)c1c[nH][nH]c1=O`, the growth is 109% in [1]; 93% in test [2]; 105% in test [3]; 94.8% in test [4]; 101% in test [5]; 110% in test [6]. Besides, the results for the growth in [10], in [8] and in [9] were 112%, 119% and 98.4%, respectively.

As for `CC(C)c1ncc([N+](=O)[O-])n1C`, the growth was 106% in test [1]; 102% in [2]; 97.5% in test [3]; 103% in test [4]; 117% in test [5]; 112% in test [6]. In addition, the growth in test [10] is 125%; in test [8] it was 80.1%; in test [9], 108%.

For `CC(=O)N(CCCCCCN(C(C)=O)C(C)=O)C(C)=O`, the growth is 99.6% [100 µM] in test [1]; 107% [100 µM] in [2]; 107% [100 µM] in test [3]; 110% [100 µM] in [4]; 101% [100 µM] in test [5]; 114% [100 µM] in [6]. The results for the growth in test [10], in test [8] and in test [9] were 113% [100 µM], 105% [100 µM] and 105% [100 µM], respectively.

Consider `O=Cc1ccc(O)c(O)c1`, for which the growth is 82.9% in [1]; 87.5% in test [2]; 95.8% in test [3]; 96.2% in [4]; 97.1% in test [5]; 88.8% in test [7]. Also, the growth in [10] was 96.3%; in test [8], 133%.

As to `Cc1ccc(S(=O)(=O)NC(=O)NCCSSCCNC(=O)NS(=O)(=O)c2ccc(C)cc2)cc1`, the growth is 107% in test [1]; 99.8% in test [2]; 106% in [3]; 93.6% in test [4]; 112% in test [5]; 116% in [6]. In addition, the growth in test [8] is 97.5%; in test [9] it was 111%.

Turning to `CCOC(=O)/C(C)=C\c1ccc(OC)c(OC)c1`, the growth in test [1] is 86.5%; in test [2], 103%; in [3], 101%; in [4], 99.3%; in test [5] it was 101%; in test [6], 103%. Moreover, the growth was 103% in test [10], 108% in test [8] and 100% in test [9].

Take `Nc1ccc(F)c(Cl)c1F`: the growth in [1] was 101%; in test [2] it was 93.7%; in [3] it was 108%; in test [4], 98.8%; in test [5], 112%; in test [6], 113%. The growth is 96.4% in [8] and 105% in [9].
